Source: PubChem (National Center for Advancing Translational Sciences (NCATS))
Hits are enriched below; roughly 6% of the tested compounds scored in any of these assays.
D3 ag – D3 dopamine receptor (human) agonism; D3R DiscoveRx beta-arrestin cells, luminescence, 90 min; max activation, %; P35462; 0.58% of 410,000 active; in the data active means max activation above about 30%; further: 0% is about no effect
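Agonist mode: compounds and dopamine controls were applied to plated cells for 90 min at 37 degrees C after an overnight attachment at 1500 cells/well. Luminescent read-out followed 30 - 60 minutes at room temperature with DiscoveRx detection reagent.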
D1 ag – agonists of human D1 dopamine receptor; AID 504660; activation, % at 2 µM; 1% of 360,000 active; HEK293 T-REx D1 cells, calcium flux, agonist mode; P21728; in the data active means activation above about 30%; further: 0% is about no effect
Target sequence (P21728 whole entry, looked up): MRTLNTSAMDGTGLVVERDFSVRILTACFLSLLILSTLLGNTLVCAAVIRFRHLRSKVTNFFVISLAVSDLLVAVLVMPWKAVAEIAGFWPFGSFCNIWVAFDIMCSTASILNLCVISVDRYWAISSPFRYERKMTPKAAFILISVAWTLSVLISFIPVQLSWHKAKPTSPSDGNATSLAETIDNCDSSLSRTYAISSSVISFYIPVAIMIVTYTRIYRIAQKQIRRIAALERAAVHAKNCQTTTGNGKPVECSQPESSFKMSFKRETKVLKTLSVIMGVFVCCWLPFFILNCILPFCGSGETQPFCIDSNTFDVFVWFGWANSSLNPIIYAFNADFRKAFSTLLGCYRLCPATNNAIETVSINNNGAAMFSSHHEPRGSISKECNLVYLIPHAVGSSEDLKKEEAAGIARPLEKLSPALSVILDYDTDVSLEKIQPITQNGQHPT
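Agonism was scored from calcium flux recorded over 180 s (1 read/s) after pintool compound addition, following a 10-cycle baseline. Cells were inducible force-coupled HEK293 TREx D1, plated overnight at 30 C and loaded with no-wash calcium dye.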
D1 potentiator – enhances dopamine response at the human D1 receptor | P21728 | HEK293 TREx D1 cells, calcium flux, dopamine EC20 potentiation | potentiation, % at 10 µM | 0.036% of 360,000 active; in the data active means potentiation above about 30%; further: 0% is about no effect
DRD3 antagonist – blocks the human D3 dopamine receptor; P35462; D3R cells, DiscoveRx beta-arrestin luminescence, antagonist mode; stronger effect = lower value; max response, negative = inhibition, %; 2.5% of 360,000 active; AID 652054; in the data active means max response below about -50%; inconclusive means no clear call, values can overlap the other calls; further: on the % scale 0 is the no-effect control and ±100 the full control effect
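Cells expressing the human receptor were seeded at 1500 cells/well, incubated overnight at 37 degrees C in 5% CO2, then exposed to library compounds with dopamine controls for 90 minutes at 37 degrees C before luminescent detection.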
BCR signal inh – chronic active BCR signaling inhibition; 0.05% of 340,000 active; ABC-DLBCL IkBa-CBG/CBR reporter, luminescence ratio, 4 h; Potency, µM (highest dose often 46.1 µM), inactives show at the highest dose activity change, negative = inhibition, actives largely listed as inhibitors; active means well fitted inhibition curve with a large enough effect in the signal ratio, with a control signal flat, not every such curve was filed as active; inconclusive means small, poorly fitted or top-dose-only effect, or effect the other way, or a change in a side signal; the % refers to the signal ratio;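 further: potency means the concentration at half of the fitted maximal effect; plate controls were basal doxycycline-induced cells for no effect and cells given 10 µM MG132 for full effect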
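Doxycycline induced both beetle luciferases in TMD8 lymphoma cells; IKK-driven degradation limits the IkappaBalpha-fused green signal, while red luminescence normalises for cell number and nonspecific effects. Compounds tested up to 46 uM, 4 hrs.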
D1 antagonist – blocks dopamine activation of the human D1 receptor. activity change, negative = inhibition, % at 10 µM. HEK293 TREx D1 cells, calcium flux, dopamine EC80; stronger effect = lower value. P21728. 3.2% of 360,000 active; in the data active means activity change below about -30%; further: on the % scale 0 is the no-effect control and ±100 the full control effect
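HEK293 T-REx cells expressing inducible, force-coupled D1 receptor; no-wash Ca dye, 30–90 min RT. Cmpd → 180 s read at 1 Hz → EC80 DA → 180 s read.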
Starred values were filed as active, the others as inactive; ? = inconclusive; · = no result given; ! = not confirmed by another sample.

SMILES	D3 ag	D1 ag	D1 potentiator	DRD3 antagonist	BCR signal inh	D1 antagonist
CCc1ccc(C(c2ccc(CC)cc2)C(Cl)Cl)cc1	0.0	7.5	4.8	-110.4*	20.5%	·
COc1c2ccoc2c(OC[C@@H](OC(C)=O)C(C)(C)O)c2oc(=O)ccc12	48.1*	6.4	-0.4	30.3	-5.1%	46.2
CC(C)C(C(=O)NCc1ccccc1)N(C)Cc1ccc(Cl)c(Cl)c1 (stereo unspecified)	0.2	·	·	12.7	·	·
CCc1ccc(C(=O)COC(=O)c2cnc(C)cn2)cc1	-3.4	6.5	-8.8	13.4	-1.1%	-32.6*
COc1ccccc1N1CCN(S(=O)(=O)c2cccs2)CC1	-1.4	0.5	-1.9	-6.9	?	·
COc1ccc(CNC(=O)C2CCCN(S(=O)(=O)N(C)c3ccc(F)cc3)C2)cc1OC (stereo unspecified)	8.6	3.7	-5.9	·	·	-26.6
Cc1cnc(CNC(=O)c2ccc(OC3CCN(C(=O)C4CC4)CC3)cc2)cn1	-1.8	1.7	5.4	2.1	3.4%	0.0
COc1ccc(NC(=S)N(CCCN2CCN(C)CC2)Cc2cccs2)cc1	-8.8	4.0	3.2	45.1	-1.9%	-2.9
COc1ccc(CCNS(=O)(=O)c2ccc(C3CNC(=O)C3)cc2)cc1OC (stereo unspecified)	2.5	-2.4	1.1	-15.5	-2.2%	-3.2
O=C(Nc1ccc(F)c(Cl)c1)C1CCCN1S(=O)(=O)c1ccc(F)cc1 (stereo unspecified)	-22.0	1.7	-1.8	·	·	-5.7
CC1(c2ccc3noc(-c4ccccc4)c3c2)OCCO1	1.7	1.1	-3.4	8.9	8.6%	-20.8
Cc1cnc(C(=O)OCC(=O)c2ccc(C3CCCCC3)cc2)cn1	2.2	6.7	-1.5	-0.8	-0.6%	-31.1*
Cc1nn2cc(-c3ccccc3)nc2s1	1.0	-0.3	-3.0	3.6	?	3.2
Cc1cccc(C)c1N1C(=O)c2ccccc2NC(=O)C1C(=O)Nc1ccc(N2CCOCC2)cc1 (stereo unspecified)	-7.0	·	·	-15.4	·	·
COc1cccc(N/C(N)=N/c2nc(C(F)(F)F)cc(C(F)(F)F)n2)c1	0.3	6.0	4.2	2.7	?	-13.8
CCN(CC)S(=O)(=O)c1ccc(C(=O)OCCN2C(=O)c3cccc4c(N5CCOCC5)ccc(c34)C2=O)cc1	3.6	15.3	-7.2	-4.5	-0.2%	-23.4
CCN1CCN(c2ccc(NC(=O)COc3ccccc3Cl)cc2)CC1	1.8	9.2	-15.5	-63.9*	5.7%	-42.0*
COc1ccc([C@H]2CC(=O)C[C@@H](CCn3cc(-c4ccc(F)cc4)nn3)O2)cc1	5.9	·	·	29.8	·	·
C/C(=C\c1ccccc1)CN1CCC(C(=O)N2CCCCC2)CC1	-12.4	6.0	-1.2	-56.8*	0.7%	-0.7
O=C(Cn1ncc(Cl)c(Cl)c1=O)N1CCOCC1	1.6	2.4	8.4	-3.9	?	-9.3
COCCN(C(=O)c1cc(-c2ccc(F)cc2)nc2ccccc12)c1c(N)n(CC(C)C)c(=O)[nH]c1=O	3.8	·	·	-7.1	·	·
Cc1ccccc1OCC(=O)N/N=C/c1c(C)nn(-c2ccccc2)c1Cl	-3.6	0.5	-15.4	-0.6	-2.4%	-54.8*
O=C(Nc1ccc(Br)cc1)C1CCN(C(=O)c2ccco2)CC1	-30.9	9.6	-12.3	-19.9	8.1%	1.4
CCN(CC)CCNC(=O)c1cc2cc3ccc(OC)cc3nc2o1	-6.3	1.2	9.3	-11.1	1.1%	-35.2*
CCCCn1c(SCC(=O)Nc2nnc(C(C)C)s2)nc2c1c(=O)n(C)c(=O)n2C	40.9*	1.4	-1.1	3.8	13.8%	8.1
SMILES	D3 ag	D1 ag	D1 potentiator	DRD3 antagonist	BCR signal inh	D1 antagonist
Cn1c(=O)[nH]c(=O)c2c1nc(N1CCNCC1)n2Cc1cccc2ccccc12	-5.7	1.4	-1.5	-79.7*	5.1%	12.0
COc1ccc(N2CCN(Cc3cc4c(cc3O)CCC4)CC2)cc1	-4.6	0.1	5.2	-87.3*	13.8%	-1.9
O=C(NCCN1CCC(n2c(=O)[nH]c3ccccc32)CC1)c1cccnc1Cl	-17.6	·	·	-68.7*	·	·
O=C(NCCc1ccc(Cl)cc1)c1ccc(CS(=O)Cc2cccc(Cl)c2)o1 (stereo unspecified)	-22.0	1.5	-4.2	·	·	-1.9
COc1ccc(-c2nc(-c3ccc(NC(=O)c4ccc(Br)o4)cc3)no2)cc1OC	37.7*	5.1	-5.8	60.6	?	5.0
O=C1c2cccc3c([N+](=O)[O-])ccc(c23)C(=O)N1c1ccccn1	-10.4	3.7	-10.8	-99.8*	?	-42.1*
Cn1nc(-c2ccccn2)nc2c(=O)n(C)c(=O)nc1-2	-17.7	0.0	3.6	-69.4*	?	11.6
O=C(COC(=O)CCc1ccc(S(=O)(=O)N2CCOCC2)cc1)Nc1ccc(Cl)cn1	1.3	35.8*!	-8.1	8.3	-1.0%	-8.1
Cc1ccc(C2CCN(C(=O)Nc3ccc(Cl)c(Cl)c3)C2)cc1 (stereo unspecified)	0.0	7.5	-8.4	·	?	-45.0*
COc1cccc(-n2nnc(S(=O)(=O)c3ccc(C)cc3)c2N)c1	3.3	13.5	0.6	20.2	-1.6%	-35.9*
Cc1cccc(-c2nnn3c2nc(NCCc2ccc(S(N)(=O)=O)cc2)c2cc(Cl)ccc23)c1	-2.4	1.0	-3.0	·	·	-8.2
C=C1SC(Nc2c(C)cc(C)cc2C)=NC12CCCCC2	-24.5	2.3	-2.6	-54.4*	?	15.5
CCC(C(=O)Nc1cc(C)ccc1C)n1c(=O)c(C(F)(F)F)nc2ccccc21 (stereo unspecified)	7.1	1.1	-1.4	·	·	8.2
COc1cccc(-c2cc(C(F)(F)F)nc(-n3nc(C)c(Br)c3C)n2)c1	-12.2	-2.2	-1.9	·	·	1.1
Cc1c(Cl)cccc1NC(=O)Nc1nnc(N(C)C2CCCCC2)s1	2.7	0.5	-2.5	·	·	-0.1
CCn1c(C)c(C)c2cc(C(=O)NCCN3CCCCCC3)ccc21	-18.2	11.2	-6.2	-80.9*	5.2%	5.4
COc1ccc(C)cc1-n1nnnc1SCC(=O)Nc1cc(C)on1	11.7	3.0	6.8	9.9	6.1%	-51.1*
CC(=O)c1ccc(N2CCN(C(=O)Nc3ccc(C(C)C)cc3)CC2)cc1	-4.2	4.9	-3.9	6.3	5.6%	-47.1*
Cn1c(=O)c2c(nc(NCCc3ccccc3)n2Cc2cccc(Br)c2)n(C)c1=O	1.5	-0.3	-0.7	·	·	13.1
Cc1ccc(S(=O)(=O)CCOC(=O)CNC(=O)OCc2ccccc2)cc1	5.3	·	·	9.5	·	·
COc1cc(-c2cc(-c3nnco3)c3ccccc3n2)cc(OC)c1OC	0.7	0.9	-10.2	16.0	-14.7%	-96.3*
